Our source for the growth values is PubChem BioAssay (NCI).

This is part of a sample that, as a whole, favours compounds with a hit. Of some 83,000 tested, about 20% had one in any assay.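 Cells were grown in 96-well plates and exposed to the test compound at a single concentration for 48 hours; results are reported as percent growth, with values below 10 considered active.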 A number with no mark means an inactive call. The source made the active and inactive calls.

The assay concerns LOX IMVI melanoma. The assay can be described thus: NCI-60 one-dose screen, 48 h (100 = growth as untreated, 0 = no growth, -100 = all killed). The note with it: 10 µM. How it is done:
Growth inhibition of the LOX IMVI human tumor cell line is measured as a screen for anti-cancer activity. Cells are grown in 96 well plates and exposed to the test compound for 48 hours. Compounds are tested at a single concentration, which is 10^-5 M for most compounds. The reported endpoint is percent growth (GI% or GIPRCNT), where numbers from 0 - 100% represent growth inhibition, and numbers from -100% - 0 represent cell death. For example, a value of 40 represents 60% growth inhibition. A value of 0 means no net growth occurred over the course of the experiment. A value of -40 indicates 40% of cells at the beginning of the experiment died by the end of the experiment. A value of -100 means all cells are dead at the end of the experiment.
NCI-60 Human Tumor Cell Lines Screen was performed using the standard one-dose NCI protocol, which is described in more detail at https://dtp.cancer.gov/discovery_development/nci-60/default.htm.
Compounds with GIPRCNT values below 10 were considered active. Activity score was based on GIPRCNT using the following formula: […]
Score is 0 for GIPRCNT values of 100 or above, 50 for GIPRCNT values of 0, and 100 for GIPRCNT values of -100.
As for `Cc1noc(C)c1CSc1ccccc1C(=O)N1CCN(c2cccc(C(F)(F)F)c2)CC1`, the growth was 74.9%.

As to `Nc1cc(Br)c(-c2nn3c(CCC(=O)c4nc5ccccc5[nH]4)nnc3s2)c(Br)c1`, the growth was 93.4%. Then `O=S(=O)(O)c1ccc(Cl)cc1`, with 96.3%; and `CSc1nc(S(C)(=O)=O)nc2[nH]c(=O)[nH]c12`, with 108%; and `CCn1c(CSc2nc3ccccc3c(=O)n2CCc2ccccc2)n[nH]c1=S`, with 74.2%.

As to `CS(=O)(=O)c1nccc(-c2c(-c3cccc(O)c3)nc3sccn23)n1`, the growth is 91.5%. `NC(CSC(c1ccccc1)(c1ccccc1)c1cccc2ccccc12)C(=O)O` (stereo not given): the growth was 96.9%. Then `O=S(=O)(Oc1ccc(-c2ccc3sccc3c2)cc1)c1ccc(F)cc1`, with 96.9%; and `O=C(N/N=C/c1c(Cl)cccc1Cl)c1ccccc1Nc1cccc(C(F)(F)F)c1`, with 76.3%. As to `O=C(CCNC(=O)c1nc(-c2ccccc2)n(-c2ccc(Cl)cc2)n1)NO`, the growth was 98.5%. Then `COc1ccc(-c2cc(-c3cc(OC)ccc3OC)nc(N)c2C#N)cc1`, with 58.6%. `Nc1ccc(/C=N/Nc2ccnc3c(O)cccc23)c2cccnc12`: the growth was -72.9% (active). As for `C#CC(C)(O)[C@@H]1C[C@H](CC(=O)O)C1(C)C` (stereo not given in full), the growth was 98.1%. Then `CCOC(=O)c1cc(C(=O)c2ccc(F)cc2F)n2ccccc12`, with 90.4%; and `c1ccc(/C(=N\Nc2ccc3ccccc3n2)c2ccccn2)cc1`, with -13.5% (active); and `CCN(CC)c1ccc(/C=C2\SC(=O)C(Nc3nnc(-c4cccnc4SCc4ccccc4)o3)C2=O)cc1` (stereo not given), with 42.3%. As for `COc1ccc(C(=O)N2C=Cc3ccccc3C2C#N)cc1` (stereo not given), the growth is 95.4%. Turning to `Cc1ccc(C(=O)C2C(=O)C3CCC2C3)cc1` (stereo not given), the growth is 95.4%. For the molecule `OCC1OC(n2cnc3c(NCc4ccco4)ncnc32)C(O)C1O` (stereo not given), the growth was -63.7% (active). For `O=C(Nc1ccc(F)cc1)c1cc2ccccc2cc1O` the value was 76%; for `COc1ccc(C(=O)CSc2nc(-c3cc(OC)ccc3OC)cc(-c3ccc(OC)cc3)c2C#N)cc1`, 91.4%; for `CCn1c(SC/C(=N/O)c2ccccc2)nnc1-c1ccccc1`, 104%. As to `CC(=O)C1CCC2C3CC=C4CC(SC(=N)N)CCC4(C)C3CCC12C` (stereo not given), the growth is -56% (active). Then `COC(=O)C1OC1c1cc([N+](=O)[O-])ccc1OC` (stereo not given), with 93.4%. With `CC(C)(C)OC(=O)N1CCc2c(sc3ncnc(N/N=C/c4ccc(Br)cc4)c23)C1`, the growth was 54.8%. Then `O=C(O)COc1c(Cl)cc([N+](=O)[O-])cc1Cl`, with 100%. For `COc1cc(-c2nn(-c3cccc(NC(=O)NCCNC(=O)c4cccc(C(F)(F)F)c4)c3)cc2-c2ccncc2)ccc1Cl` the value was 31.7%; for `Cc1c2cnccc2c(C)c2c1oc1ccccc12`, 42.1%. Then `CC(CN(C)C)Oc1ccccc1NC1=C(Cl)C(=O)C(Nc2ccccc2OC(C)CN(C)C)=C(Cl)C1=O` (stereo not given), with -80.6% (active); and `O=C(Nc1cc(Cl)cc2c1-c1ccc(Cl)cc1C2O)C(Cl)Cl` (stereo not given), with 76.2%. Regarding `Nc1nccc(OCCO)n1`, the growth was 97.5%. For `CC(C)Cc1ccc([C@H](C)C(=O)O)cc1` the value was 101%; for `CC(C)(C)OC(=O)CC(S(=O)(=O)c1ccccc1)S(=O)(=O)c1ccccc1`, 94.7%; for `Cc1cc(Cl)ccc1Nc1nc(C(F)(F)F)ccc1C(=O)N/N=C/c1cccc(O)c1`, 35.9%.

On to `COc1cc2c3c(n(C4CCN(C)CC4)c(=O)c2cc1OC)-c1cc2c(cc1C3=O)OCO2`, for which the growth is 8.68% (active).

As to `O=C1CCn2c1c(O)c1ccccc1c2=O`, the growth was 107%.

As for `Cn1c2ccccc2c2c3[nH][nH]c(=O)c3c3c4ccccc4[nH]c3c21`, the growth was -30.3% (active). Turning to `CCOC(=O)CN(c1sc(C)c(C)c1C(=O)OCC)S(=O)(=O)c1ccc(C)cc1`, the growth is 87.4%. For `COc1ccc(/C=C2\CCCC3=C2N=C2SC(C)=CN2C3c2ccc(OC)cc2)cc1` (stereo not given), the growth is 91.5%. Consider `COc1cc(C(=O)N2CCN(c3cc4c(cc3F)c(=O)c(C(=O)NO)cn4C3CC3)CC2)cc(OC)c1OC`, for which the growth is 94.1%.
